± gives the standard deviation of the averaged measurements.
Each compound was assayed on Caenorhabditis elegans N2 infected with Nematocida parisii ERTm1 (assay: progeny production relative to DMSO uninfected control; higher = more progeny despite microsporidia infection (inhibition of infection with low host toxicity)). Conditions: infection time 6 days; 40 µM.
Method in brief: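 Progeny production is reported as a percentage of spore-free vehicle wells and averaged across replicates. It was measured after bleach-synchronised wild-type C. elegans L1 larvae (100 per well) spent 6 days shaking at 21°C in K-medium with E. coli OP50, 15,000 N. parisii spores/μL and compound at 100 μM or 40 μM in 1% DMSO. Counting used Rose Bengal staining, flatbed scanning and WorMachine, and each compound and dose was tested three times.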

How did the progeny production turn out when `CCN(CC)CCCC(C)Nc1ccnc2cc(Cl)ccc12` (stereo unspecified) was run?
The progeny production was 8.75 ± 5.2%.

With `C[C@H](c1cccc2ccccc12)N(C)Cc1ccccc1` as the compound, how does the progeny production read?
Its progeny production is 3.94 ± 1.7%.

`Nc1nc(-c2ccccc2)nc2c1ncn2[C@@H]1O[C@H](COS(=O)(=O)NC(=O)c2ccccc2O)[C@@H](O)[C@H]1O` was tested. Which progeny production did it give?
The progeny production was 6.94 ± 2.3%.

For `COc1cc(C(C(=O)NC2CCCCC2)N(C(=O)Cc2c[nH]c3ccccc23)c2ccc(C(C)C)cc2)cc(OC)c1OC` (stereo unspecified), which progeny production is on record?
Its progeny production is 5.01 ± 0.57%.

`Nc1nc(-c2ccccc2)nc2[nH]nc(Nc3ccc(C(F)(F)F)cc3)c12` was tested. Which progeny production did it give?
The progeny production was 7.69 ± 2.2%.

With `Cc1cccc(C)c1C(=O)Nc1nc(-c2ccccn2)cc2ccccc12` as the compound, how does the progeny production read?
Its progeny production is 4.99 ± 2.4%.

`CC(C)n1cnc2c(NCc3ccccc3)nc(NCc3ccccc3)nc21` was tested. Which progeny production did it give?
The progeny production was 7.59 ± 5.2%.

With `COc1ccc2c(c1)cc(CNC(=O)c1cc3ccccc3o1)n2CC(=O)O` as the compound, how does the progeny production read?
The progeny production was 3.92 ± 2.4%.

`O=C(O)c1sccc1S(=O)(=O)n1ccc2cc(Br)ccc21` was tested. Which progeny production did it give?
Its progeny production is 5.86 ± 1.6%.

Which progeny production does the source give for `Cc1onc(-c2ccccc2)c1-c1ccc(S(N)(=O)=O)cc1` here?
Its progeny production is 3.75 ± 1.8%.

For `CC#C[C@]1(O)CC[C@H]2[C@@H]3CCC4=CC(=O)CCC4=C3[C@@H](c3ccc(N(C)C)cc3)C[C@@]21C`, which progeny production is on record?
The progeny production was 4.64 ± 1.1%.

For `CC(Oc1ccc(Cl)cc1Cl)C(=O)NCc1ccc2c(c1)OCO2` (stereo unspecified), which progeny production is on record?
Its progeny production is 3.27 ± 0.72%.

With `CCOC(=O)/C=C/[C@H](C[C@@H]1CCNC1=O)NC(=O)[C@@H](CC(=O)[C@@H](NC(=O)c1cc(C)on1)C(C)C)Cc1ccc(F)cc1` as the compound, how does the progeny production read?
The progeny production was 3.79 ± 1.2%.

Which progeny production does the source give for `Nc1cnn(C2OC(CO)C(O)C2O)c(=O)n1` (stereo unspecified) here?
Its progeny production is 3.5 ± 1.1%.

`O=C(Nc1ncc(Cc2cccc3ccccc23)s1)C1CCCCC1` was tested. Which progeny production did it give?
The progeny production was 8.93 ± 0.69%.

Which progeny production does the source give for `CCCCCCCCCN1C[C@@H](O)[C@H](O)[C@@H](O)[C@@H]1CO` here?
Its progeny production is 6.57 ± 1.1%.
